Source: PubChem BioAssay AID1159580 (chemical genetic matrix, 2015)
Screen size: about 5,500 compounds; about 2,000 (36%) were called active. Not shown: some 18% with an inconclusive outcome. Cut-off read from the data, not from the text of the source: active = normalized growth mostly below about 0.91 (no sharp cut-off); inconclusive = no clear call, values can overlap the other calls; inactive = mostly above about 0.92. The list shows a part of the results.

Experiment: chemical genetic growth profiling, strain panel (AID 1159580);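 note: tested at 20 µM; growth read once vehicle control cultures reached saturation at 30 °C; 1 = growth at the plate median or of vehicle wells; lower values mean less growth of the strain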
Conditions: growth OD

Measured: normalized growth

NC1(C(=O)O)CCCC1
inactive: S. cerevisiae deletion strains, locus YJR075W, strain HOC1, hits give low values 0.997 | S. cerevisiae deletion strains, locus YKL009W, strain mrt4, hits give low values 0.993 | S. cerevisiae deletion strains, locus YKL068W, hits give low values 1 | S. cerevisiae deletion strains, locus YKL085W, strain MDH1 (second series), hits give low values 0.996 | S. cerevisiae deletion strains, locus YKL085W, strain MDH1, hits give low values 0.996 | S. cerevisiae deletion strains, locus YKL160W, strain elf1, hits give low values 1.02 | S. cerevisiae deletion strains, locus YKL190W, strain CNB1, hits give low values 1.01 | S. cerevisiae deletion strains, locus YKR001C, strain vps1, hits give low values 0.998 | S. cerevisiae deletion strains, locus YKR026C, strain gcn3, hits give low values 1.02 | S. cerevisiae deletion strains, locus YKR091W, strain srl3, hits give low values 1.01 | S. cerevisiae deletion strains, locus YLL001W, strain dnm1, hits give low values 1.03 | S. cerevisiae deletion strains, locus YLL026W, hits give low values 1.01 | S. cerevisiae deletion strains, locus YLL041C, strain sdh2, hits give low values 1.02 | S. cerevisiae deletion strains, locus YLR027C, strain aat2, hits give low values 1.02 | S. cerevisiae deletion strains, locus YLR039C, strain RIC1, hits give low values 0.971 | S. cerevisiae deletion strains, locus YLR058C, strain SHM2, hits give low values 1.01 | S. cerevisiae deletion strains, locus YLR102C, strain apc9, hits give low values 1 | S. cerevisiae deletion strains, locus YLR113W, strain HOG1, hits give low values 1.06 | S. cerevisiae deletion strains, locus YLR221C, strain rsa3, hits give low values 0.994 | S. cerevisiae deletion strains, locus YLR258W, strain gsy2, hits give low values 1.02 | S. cerevisiae deletion strains, locus YLR262C, strain YPT6 (second series), hits give low values 1.04 | S. cerevisiae deletion strains, locus YLR262C, strain YPT6, hits give low values 1.02 | S. cerevisiae deletion strains, locus YLR268W, strain sec22, hits give low values 1.01 | S. cerevisiae deletion strains, locus YLR320W, strain mms22, hits give low values 1.03 | S. cerevisiae deletion strains, locus YLR330W, strain CHS5, hits give low values 1 | S. cerevisiae deletion strains, locus YLR342W, strain FKS1 (second series), hits give low values 1 | S. cerevisiae deletion strains, locus YLR342W, strain FKS1, hits give low values 1.02 | S. cerevisiae deletion strains, locus YLR357W, strain rsc2, hits give low values 1.02 | S. cerevisiae deletion strains, locus YLR370C, strain arc18, hits give low values 1.02 | S. cerevisiae deletion strains, locus YLR371W, strain rom2, hits give low values 1 | S. cerevisiae deletion strains, locus YLR384C, strain iki3, hits give low values 1.02 | S. cerevisiae deletion strains, locus YLR418C, strain cdc73, hits give low values 0.992 | S. cerevisiae deletion strains, locus YML016C, strain PPZ1, hits give low values 1 | S. cerevisiae deletion strains, locus YML032C, strain rad52, hits give low values 0.995 | S. cerevisiae deletion strains, locus YML120C, strain ndi1, hits give low values 1.03 | S. cerevisiae deletion strains, locus YML124C, strain tub3, hits give low values 0.998 | S. cerevisiae deletion strains, locus YMR058W, strain fet3, hits give low values 1.02 | S. cerevisiae deletion strains, locus YMR078C, strain ctf18, hits give low values 0.998 | S. cerevisiae deletion strains, locus YMR125W, strain sto1, hits give low values 1.05 | S. cerevisiae deletion strains, locus YMR129W, hits give low values 1.02 | S. cerevisiae deletion strains, locus YMR205C, strain PFK2, hits give low values 1.03 | S. cerevisiae deletion strains, locus YMR223W, strain ubp8, hits give low values 1.01 | S. cerevisiae deletion strains, locus YMR231W, strain pep5, hits give low values 1.02 | S. cerevisiae deletion strains, locus YMR307W, strain GAS1, hits give low values 1.01 | S. cerevisiae deletion strains, locus YNL067W, strain RPL9B, hits give low values 1 | S. cerevisiae deletion strains, locus YNL071W, strain lat1, hits give low values 1.02 | S. cerevisiae deletion strains, locus YNL128W, strain TEP1, hits give low values 1.02 | S. cerevisiae deletion strains, locus YNL183C, strain NPR1, hits give low values 0.946 | S. cerevisiae deletion strains, locus YNL209W, strain ssb2, hits give low values 1.01 | S. cerevisiae deletion strains, locus YNL233W, strain BNI4, hits give low values 0.991 | S. cerevisiae deletion strains, locus YNL248C, strain rpa49, hits give low values 1 | S. cerevisiae deletion strains, locus YNL250W, strain rad50, hits give low values 1.02 | S. cerevisiae deletion strains, locus YNL271C, strain bni1, hits give low values 0.998 | S. cerevisiae deletion strains, locus YNL298W, strain CLA4, hits give low values 1.01 | S. cerevisiae deletion strains, locus YNL307C, strain MCK1, hits give low values 0.996 | S. cerevisiae deletion strains, locus YNL322C, strain KRE1 (second series), hits give low values 1.01 | S. cerevisiae deletion strains, locus YNL322C, strain KRE1, hits give low values 1.01 | S. cerevisiae deletion strains, locus YNR049C, strain mso1, hits give low values 1.01 | S. cerevisiae deletion strains, locus YNR052C, strain pop2, hits give low values 1.01 | S. cerevisiae deletion strains, locus YOL006C, strain TOP1, hits give low values 0.987 | S. cerevisiae deletion strains, locus YOL012C, strain htz1 0.665 | S. cerevisiae deletion strains, locus YOL147C, strain pex11, hits give low values 0.993 | S. cerevisiae deletion strains, locus YOR001W, strain rrp6, hits give low values 1.03 | S. cerevisiae deletion strains, locus YOR061W, strain CKA2, hits give low values 1.01 | S. cerevisiae deletion strains, locus YOR069W, strain VPS5, hits give low values 1.01 | S. cerevisiae deletion strains, locus YOR070C, strain gyp1, hits give low values 1.02 | S. cerevisiae deletion strains, locus YOR080W, strain dia2, hits give low values 1.02 | S. cerevisiae deletion strains, locus YOR083W, strain WHI5, hits give low values 1.03 | S. cerevisiae deletion strains, locus YOR106W, strain vam3, hits give low values 1.02 | S. cerevisiae deletion strains, locus YOR136W, strain idh2, hits give low values 0.998 | S. cerevisiae deletion strains, locus YOR144C, strain elg1, hits give low values 0.997 | S. cerevisiae deletion strains, locus YOR184W, strain ser1, hits give low values 0.996 | S. cerevisiae deletion strains, locus YOR231W, strain MKK1, hits give low values 1.04 | S. cerevisiae deletion strains, locus YOR265W, strain rbl2, hits give low values 1.01 | S. cerevisiae deletion strains, locus YOR270C, strain vph1, hits give low values 1.07 | S. cerevisiae deletion strains, locus YOR290C, strain snf2, hits give low values 1.02 | S. cerevisiae deletion strains, locus YOR316C, strain cot1, hits give low values 1 | S. cerevisiae deletion strains, locus YPL051W, strain arl3, hits give low values 1.03 | S. cerevisiae deletion strains, locus YPL055C, strain LGE1, hits give low values 1.03 | S. cerevisiae deletion strains, locus YPL078C, strain atp4, hits give low values 1.04 | S. cerevisiae deletion strains, locus YPL106C, strain sse1, hits give low values 1.02 | S. cerevisiae deletion strains, locus YPL240C, strain hsp82, hits give low values 1.01 | S. cerevisiae deletion strains, locus YPL256C, strain CLN2, hits give low values 1.04 | S. cerevisiae deletion strains, locus YPR119W, strain clb2, hits give low values 0.998 | S. cerevisiae deletion strains, locus YPR141C, strain kar3, hits give low values 0.991 | S. cerevisiae deletion strains, locus YPR163C, strain tif3, hits give low values 1 | S. cerevisiae deletion strains, locus YPR167C, strain met16, hits give low values 0.992 | S. cerevisiae deletion strains, strain wtn01, hits give low values 0.994 | S. cerevisiae strains, strain wild type, hits give low values 1.01
